Measured values taken from the supplement of paper PMC12532568.
Counter-ions that a name gives are not always drawn.

Each compound was assayed on Danio rerio larvae Tg(actc1b:ZsGreen-LC3), 3 dpf (assay: LC3 puncta relative area vs vehicle, with NH4Cl (autophagic flux) (log2 fold change); higher = more autophagy). Conditions: 10 µM; treatment time 16 h; NH4Cl: + 100 mM, 4 h.
Protocol: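 Transgenic Tg(actc1b:ZsGreen-map1lc3) zebrafish larvae (2 dpf) were treated for 16 h with Tocris library compounds at 10 µM (n = 12 larvae per compound). Skeletal-muscle LC3 puncta area relative to body area was measured by high-content confocal imaging before and after 4 h of 100 mM NH4Cl (autophagic flux), normalised to vehicle (DMSO), and reported as log2 fold change.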

**Q.** With `CC(C)NCC(O)c1ccc2ccccc2c1` (stereo not given) [Pronethalol hydrochloride] as the compound, how does the “LC3 puncta (log2)” value read?
**A.** Its value is 0.862.

**Q.** `OCCN(CCO)c1nc(N2CCCCC2)c2nc(N(CCO)CCO)nc(N3CCCCC3)c2n1` [Dipyridamole] was tested. Which “LC3 puncta (log2)” value did it give?
**A.** Its value is -0.141.

**Q.** `S=C(S)N1CCCC1` [Pyrrolidinedithiocarbamate ammonium] was tested. Which “LC3 puncta (log2)” value did it give?
**A.** Its value is 0.71.

**Q.** How did the “LC3 puncta (log2)” value turn out when `CC(CCc1ccc(O)cc1)NCCc1ccc(O)c(O)c1` (stereo not given) [Dobutamine hydrochloride] was run?
**A.** The value was 0.472.

**Q.** Which “LC3 puncta (log2)” value does the source give for `CC(=O)N[C@@H](Cc1c[nH]c2ccccc12)C(=O)OCc1cc(C(F)(F)F)cc(C(F)(F)F)c1` here?
**A.** The value was 0.108.

**Q.** Which “LC3 puncta (log2)” value does the source give for `O=C(O)C1=CCNCC1` [Isoguvacine hydrochloride] here?
**A.** Its value is 0.468.

**Q.** With `NC(N)=NC(N)=Nc1cccc(Cl)c1` [m-Chlorophenylbiguanide hydrochloride] as the compound, how does the “LC3 puncta (log2)” value read?
**A.** Its value is 0.782.

**Q.** `CC(C)Oc1ccc2c(=O)c3cc(C(=O)O)ccc3oc2c1` was tested. Which “LC3 puncta (log2)” value did it give?
**A.** The value was 0.814.

**Q.** Which “LC3 puncta (log2)” value does the source give for `c1cc2c(cc1C1CCCCC1)c1c3n2CCNC3CCC1` (stereo not given) [Tetrindole mesylate] here?
**A.** Its value is 0.836.

**Q.** Which “LC3 puncta (log2)” value does the source give for `CCC1(c2ccccc2)C(=O)NCNC1=O` [Primidone] here?
**A.** Its value is 0.792.

**Q.** How did the “LC3 puncta (log2)” value turn out when `Brc1c(NC2=NCCN2)ccc2nccnc12` was run?
**A.** The value was 0.713.

**Q.** Which “LC3 puncta (log2)” value does the source give for `NC(=O)Nc1sc(-c2ccc(F)cc2)cc1C(N)=O` here?
**A.** The value was 0.588.

**Q.** For `O=S(=O)(c1cccc2cnccc12)N1CCCNCC1` [Fasudil hydrochloride], which “LC3 puncta (log2)” value is on record?
**A.** The value was 0.726.

**Q.** With `c1ccc(CN(CC2=NCCN2)c2ccccc2)cc1` [Antazoline hydrochloride] as the compound, how does the “LC3 puncta (log2)” value read?
**A.** The value was 0.684.

**Q.** Which “LC3 puncta (log2)” value does the source give for `CC(C)CC(NC(=O)OCC1c2ccccc2-c2ccccc21)C(=O)O` (stereo not given) here?
**A.** The value was 0.569.

**Q.** How did the “LC3 puncta (log2)” value turn out when `NC(=O)c1cccc(N)c1` [3-Aminobenzamide] was run?
**A.** The value was 0.645.

**Q.** How did the “LC3 puncta (log2)” value turn out when `CC(C)NC[C@H](O)COc1ccc(CC(N)=O)cc1` [(S)-(-)-Atenolol] was run?
**A.** Its value is 0.611.

**Q.** How did the “LC3 puncta (log2)” value turn out when `c1ccc(CN2CCC3(CCc4ccccc43)CC2)cc1` [L-693,403 maleate] was run?
**A.** Its value is 0.655.

**Q.** Which “LC3 puncta (log2)” value does the source give for `CC(C)[N+]1(C)[C@@H]2CC[C@H]1C[C@@H](OC(=O)C(CO)c1ccccc1)C2` (stereo not given in full) [Ipratropium bromide] here?
**A.** Its value is 0.284.

**Q.** For `CC(N)(Cc1ccc(O)c(O)c1)C(=O)O` (stereo not given), which “LC3 puncta (log2)” value is on record?
**A.** Its value is 0.209.

**Q.** With `O=C1c2ccccc2CCC1CNCCc1ccc(O)cc1` (stereo not given) [HEAT hydrochloride] as the compound, how does the “LC3 puncta (log2)” value read?
**A.** The value was 0.616.

**Q.** How did the “LC3 puncta (log2)” value turn out when `COc1ccc2[nH]c(I)c(CCNC(C)=O)c2c1` [2-Iodomelatonin] was run?
**A.** Its value is 0.706.

**Q.** For `CNC(=O)c1cc2c(cn1)[nH]c1ccccc12`, which “LC3 puncta (log2)” value is on record?
**A.** Its value is 0.446.

**Q.** For `CC(C)NC[C@H](O)COc1cccc2ccccc12` [(S)-(-)-Propranolol hydrochloride], which “LC3 puncta (log2)” value is on record?
**A.** Its value is 1.09.

**Q.** Which “LC3 puncta (log2)” value does the source give for `CCOC(=O)C1=C(C)NC(C)=C(C(=O)OC)C1c1cccc([N+](=O)[O-])c1` (stereo not given) [Nitrendipine] here?
**A.** The value was 0.513.

**Q.** With `N=C(N)S/C=C\C(=O)O` [ZAPA sulfate] as the compound, how does the “LC3 puncta (log2)” value read?
**A.** Its value is 0.0813.

**Q.** For `Nc1cc(N2CCCCC2)nc(N)[n+]1[O-]` [Minoxidil], which “LC3 puncta (log2)” value is on record?
**A.** The value was 0.501.

**Q.** How did the “LC3 puncta (log2)” value turn out when `CC#CCOC(=O)C1=CCCN(C)C1` [Arecaidine but-2-ynyl ester tosylate] was run?
**A.** Its value is 0.452.

**Q.** Which “LC3 puncta (log2)” value does the source give for `CCN(CC)CCOc1ccc(Cc2ccccc2)cc1` [DPPE fumarate] here?
**A.** The value was 0.857.

**Q.** Which “LC3 puncta (log2)” value does the source give for `Cc1ccc(/C(=C\CN2CCCC2)c2ccccn2)cc1` [trans-Triprolidine hydrochloride] here?
**A.** Its value is -0.196.

**Q.** `N[C@H](C(=O)O)c1ccc(C(=O)O)c(O)c1` [(S)-4-Carboxy-3-hydroxyphenylglycine] was tested. Which “LC3 puncta (log2)” value did it give?
**A.** Its value is -0.0785.

**Q.** For `CC[C@@H]1C(=O)OC[C@@H]1Cc1cncn1C` [Pilocarpine hydrochloride], which “LC3 puncta (log2)” value is on record?
**A.** The value was 0.652.

**Q.** With `CCCCCCN(CCCCCC)C(=O)Cc1c(-c2ccc(F)cc2)[nH]c2ccccc12` as the compound, how does the “LC3 puncta (log2)” value read?
**A.** The value was 0.295.

**Q.** Which “LC3 puncta (log2)” value does the source give for `COc1cc(C(=O)OCCCN2CCCN(CCCOC(=O)c3cc(OC)c(OC)c(OC)c3)CC2)cc(OC)c1OC` [Dilazep] here?
**A.** The value was 0.426.

**Q.** Which “LC3 puncta (log2)” value does the source give for `CC(CCCCC(=O)Nc1ccc(C(F)(F)F)cc1)NCCc1cnc[nH]1` (stereo not given) [HTMT dimaleate] here?
**A.** The value was 0.469.

**Q.** Which “LC3 puncta (log2)” value does the source give for `CC12CC3CC(C)(C1)CC(N)(C3)C2` [Memantine hydrochloride] here?
**A.** The value was 0.723.

**Q.** `CC1(C(=O)O)NCCc2cc(O)c(O)cc21` (stereo not given) [Salsolinol-1-carboxylic acid] was tested. Which “LC3 puncta (log2)” value did it give?
**A.** The value was 0.429.

**Q.** With `CN(C)CCCCSC(=N)N` as the compound, how does the “LC3 puncta (log2)” value read?
**A.** The value was 0.383.

**Q.** Which “LC3 puncta (log2)” value does the source give for `O=[N+]([O-])c1cccc2cn[nH]c12` [7-Nitroindazole] here?
**A.** Its value is 0.507.

**Q.** With `N[C@H](C(=O)O)c1ccc(O)c(C(=O)O)c1` [(S)-3-Carboxy-4-hydroxyphenylglycine] as the compound, how does the “LC3 puncta (log2)” value read?
**A.** The value was 0.54.
